Source: PubChem BioAssay (several laboratories)
An excerpt weighted towards active compounds, which were near 2.2% of everything screened.
aSyn 5UTR inh – MLPCN primary screen, SNCA 5' untranslated region | alpha-synuclein 5'UTR reporter, inhibitor activity | inhibition, % (tested at 7.5 µM) | actives 0.82% (n = 300,000); in the data active = inhibition above about 60%;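 also: H4 neuroglioblastoma cells stably carrying SNCA 5'UTR luciferase fusion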
BaF3 tox – parental Ba/F3 cell viability inhibition, counter-screen for JAK2V617F inhibitor project, murine pro-B, CellTiter-Glo luminescence; inhibition, % at 5.6 µM; CellTiter-Glo ATP luminescence; actives 1.1% (n = 220,000); AID 1486, 2009;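 active = inhibition above a per-campaign cutoff, the mean inhibition of all tested compounds plus 3 SD, cut at about 27% in these data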
Ba/F3 V617F tox – reduced viability of JAK2V617F-dependent Ba/F3 cells, primary screen, JAK2V617F inhibitor project, cell-based, Ba/F3 EpoR-JAK2V617F, luminescence; ATP luminescence; inhibition, % at 5.6 µM; actives 1.1% (n = 220,000); AID 1446, 2008;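 active = inhibition above the campaign mean plus 3 SD over all tested compounds, cut at about 24% in these data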;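 also: cytokine-independent growth of Ba/F3 cells driven by EpoR plus mutant JAK2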
IEC-6 cytotox – cytotoxicity in IEC-6 intestinal epithelial cells, primary screen, cytotoxicity control for KLF5 inhibitor project, cell-based, luminescence; actives 0.78% (n = 290,000); IEC-6 cytotoxicity, luminescence viability; inhibition, % at 5 µM; in the data active = inhibition above about 22%
APP transl inh – inhibitors of APP translation via 5'UTR reporter, primary screen, APP 5'UTR luciferase, SH-SY5Y cells. SH-SY5Y APP 5'UTR-luciferase reporter, luminescence. inhibition, % at 2 µM. AID 1285, 2008. actives 0.82% (n = 190,000);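 active = inhibition above a set limit, derived from the sample mean plus 3 SD, cut at about 45% in these data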
KLF5 inhibitor – KLF5 expression inhibitors, primary screen, DLD-1 cells, luminescence; inhibition, % at 5 µM; DLD-1 KLF5 promoter-luciferase reporter; actives 0.23% (n = 290,000);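 active = inhibition above a per-plate limit of that plate's mean compound inhibition plus 3 SD, cut at about 60% in these data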;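 also: higher means less KLF5 promoter-driven luciferase light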
Large screens that a line does not name were inactive.

COc1ccc(C(=O)/C=C2/C(=O)Nc3ccccc32)cc1	none (no result: BaF3 tox, Ba/F3 V617F tox, APP transl inh)
O=C(Nc1ccc2nc(-c3cccs3)[nH]c2c1)c1cccs1	none
CCCC1(C(=O)O)NC(c2ccccc2O)C2C(=O)N(Cc3ccccc3)C(=O)C21 (configuration not stated)	none
CCCNC(=O)c1ccc2c(=O)c(O)c(C)[nH]c2c1	none (no result: BaF3 tox, Ba/F3 V617F tox, IEC-6 cytotox, APP transl inh, KLF5 inhibitor)
CCN1CCN(S(=O)(=O)c2ccc(C(=O)Nc3sc4c(c3C(N)=O)CCN(CC)C4)cc2)CC1	none (no result: BaF3 tox, Ba/F3 V617F tox, APP transl inh)
c1ccc(-c2ccccc2OCCOCCN2CCc3ccccc3C2)cc1	BaF3 tox 47.1
COC(=O)Cn1ncc2c3ccccc3n(C)c2c1=O	BaF3 tox 90.2
CC(=O)c1ccc(C(=O)N2CCc3c([nH]c4ccccc34)C2c2cccc(C)n2)s1 (configuration not stated)	none (no result: APP transl inh)
O=C(C[n+]1cc(-c2ccc(Br)cc2)n2c1CCCCC2)c1ccccc1	BaF3 tox 49.3, Ba/F3 V617F tox 38.2
CCc1ccccc1NC(=S)N=Nc1c(O)n(C)c2ccc(S(=O)(=O)N3CCOCC3)cc12	aSyn 5UTR inh 80
Cc1ccc(C(=O)Nc2nnc(SCC(=O)N3CCCc4ccccc43)s2)cc1	aSyn 5UTR inh 74.5
CCn1c2c(c(=N)c3ccccc31)CCC2	BaF3 tox 46 (no result: APP transl inh)
COc1ccc2sc3c(=O)[nH]c4ccccc4c3c2c1	aSyn 5UTR inh 63.0
COc1ccc(C(=O)/C=C/C(=O)N(Cc2ccccc2)C(C(=O)NC2CCCCC2)c2ccncc2)c(O)c1 (configuration not stated)	none
CCOC(=O)COc1ccc(S(=O)(=O)Nc2cccc(SC)c2)cc1	APP transl inh 69
COc1cc(-c2cc(=O)c3c(O)c(OC)c(OC)c(O)c3o2)ccc1O	aSyn 5UTR inh 87.3
Cc1cccc(CN2C(=O)/C(=C\c3ccc(C(=O)NCCCN4CCN(C)CC4)cc3)Oc3ccccc32)c1	aSyn 5UTR inh 95 (no result: BaF3 tox, Ba/F3 V617F tox, APP transl inh)
CCOC(=O)c1c(C)nn(-c2ccc(NC(=O)/C=C/C(=O)O)cc2)c1C	aSyn 5UTR inh 92.4 (no result: APP transl inh)
CCOc1ccc(OCc2cccc(C(=O)N3CCOCC3)c2)cc1	aSyn 5UTR inh 102.2, APP transl inh 47.8
CCOC(=O)CCC(=O)N1CCOCCOCCN(C(=O)CCC(=O)OCC)CCOCC1	none
O=C(OCC(=O)N1CCc2ccccc2C1)c1cc(=O)[nH]c2ccccc12	none (no result: APP transl inh)
Cc1ccc2[nH]cc(/C=C/c3cc[n+](C)cc3)c2c1	aSyn 5UTR inh 64.5 (no result: BaF3 tox, Ba/F3 V617F tox, APP transl inh)
Cc1nnn(-c2nonc2N)c1C(=O)N/N=C/c1cccc2ccccc12	none
Cc1ccc2[nH]c(=O)c(CN(Cc3ccco3)S(=O)(=O)c3c(C)ccc4nsnc34)cc2c1	none
COc1cc(/C=N/NC(N)=S)ccc1OCc1ccc(C)cc1	BaF3 tox 48, Ba/F3 V617F tox 60
COc1cc(/C=N/O)ccc1OCc1ccc(Cl)cc1	none
CC(=O)c1cccc(NS(=O)(=O)c2c(C)n[nH]c2C)c1	none
COc1ccccc1NC(=O)CSc1nnc(-c2ccoc2C)n1C	none (no result: BaF3 tox, Ba/F3 V617F tox, APP transl inh)
C(#Cc1ccccc1)C[N+]1(CC#Cc2ccccc2)CCCC1	BaF3 tox 71, Ba/F3 V617F tox 87
O=C(Nc1nnc(C2CC2)s1)c1cccc(S(=O)(=O)N2CC(c3ccccc3)CC2=O)c1 (configuration not stated)	none
CCOc1[nH]n(-c2ccccc2)c(=O)c1C=NCc1ccncc1	APP transl inh 49
CCOc1ccc(-c2ccc(NS(=O)(=O)c3cc([N+](=O)[O-])c(C)c([N+](=O)[O-])c3)cc2)nn1	none (no result: BaF3 tox, Ba/F3 V617F tox, APP transl inh)
O=C(COC(=O)c1cccnc1Nc1ccccc1F)NCCN1C(=O)CSC1=O	none
CC(C)(C)OC(=O)N[C@@H](Cc1ccccc1)c1nnc(S(=O)(=O)Cc2ccccc2)o1	Ba/F3 V617F tox 58.0, APP transl inh 64.0 (no result: aSyn 5UTR inh)
CCOc1ccc(-c2csc(NC(=O)CSCC(=O)O)n2)c2ccccc12	none
O=C(NC(Cc1c[nH]c2ccccc12)C(=O)Nc1ccc(OC(F)(F)F)cc1)c1cccs1 (configuration not stated)	none
CC(C)(C)c1ccc(C(=O)N2CCCCCC2=O)cc1	aSyn 5UTR inh 91, APP transl inh 57
Cc1ccc(C2=NS(=O)(=O)N(C)C(C(=O)NCc3ccc(F)cc3)=C2)cc1	none (no result: BaF3 tox, Ba/F3 V617F tox, APP transl inh)
CC1CCN(S(=O)(=O)c2cccc(C(=O)NNC(=O)c3ccco3)c2)CC1	none (no result: APP transl inh)
Nc1ccc(N=Nc2ccccc2)c(N)n1	none
Cc1ccc(C(C)C)c(OCC(=O)N/N=C2\CC(=O)CC(C)(C)C2)c1	none (no result: aSyn 5UTR inh, BaF3 tox, Ba/F3 V617F tox, APP transl inh)
COc1cc(C(=O)Nc2cccc(-c3nc4ccccc4o3)c2C)cc(OC)c1OC	none
Oc1ccc(/C=N/Nc2ccnc3cc(Cl)ccc23)cc1O	BaF3 tox 52, Ba/F3 V617F tox 85 (no result: APP transl inh)
O=C(C[n+]1cc(-c2ccccc2)n2c1CCC2)c1cccs1	BaF3 tox 39.0, Ba/F3 V617F tox 25.6
COc1ccc2[nH]c(=O)c(CN(Cc3cccs3)S(=O)(=O)c3c(C)ccc4nsnc34)cc2c1	aSyn 5UTR inh 89.3
CNCCCCOc1ccc(C(C)(C)C)cc1Cl	none
CCCCn1c2c(c(=N)c3c1CCC3)CCC2	BaF3 tox 63, Ba/F3 V617F tox 73 (no result: aSyn 5UTR inh)
COC(=O)c1ccc2c(=O)n(CCN3CCOCC3)c(SCC(=O)Nc3ccccc3Cl)nc2c1	none (no result: BaF3 tox, Ba/F3 V617F tox, APP transl inh)
Cc1cc(NC(=O)CSc2nnc(C3CC3)n2N)c([N+](=O)[O-])cc1C	BaF3 tox 80.6
Cc1ccc2c(c1)S/C(=C/c1ccc[n+](CCO)c1)N2C	BaF3 tox 68, Ba/F3 V617F tox 87
COc1ccc(OCc2cccc(C(=O)Nc3cc(C)on3)c2)cc1	aSyn 5UTR inh 66.5
CC(=O)c1ccc(S(=O)(=O)Nc2ccc(-n3c(C)nc4ccccc4c3=O)cc2)cc1	none (no result: BaF3 tox, Ba/F3 V617F tox, IEC-6 cytotox, APP transl inh, KLF5 inhibitor)
COc1ccc(/C=N/NC(=O)c2c(C)nc3ccc(Br)cn23)cc1OC	none (no result: APP transl inh)
Cc1ccc(N=Nc2c(N)nn(-c3ccccc3)c2N)cc1	BaF3 tox 35, Ba/F3 V617F tox 47, IEC-6 cytotox 25
CCN(Cc1ccccc1)C(=O)c1cc2cc(OC)c(OC)cc2[nH]1	none (no result: BaF3 tox, Ba/F3 V617F tox, APP transl inh)
CC(OC(=O)C1=NNC(=O)CC1)C(=O)Nc1ncc(Cl)cc1Cl (configuration not stated)	BaF3 tox 81
CCC(=O)NC(c1ccc(OC)cc1)c1cc(Cl)c2cccnc2c1O (configuration not stated)	aSyn 5UTR inh 81, APP transl inh 64
Cc1c(C(=O)C(=O)N2CCN(C)CC2)c2ccccc2n1C	none
O=C1CCCN2N=C(SCC(=O)Nc3cccc(C(F)(F)F)c3)SC2=N1	none (no result: BaF3 tox, Ba/F3 V617F tox, APP transl inh)
